# Measurements taken from PubChem BioAssay (NCATS).
# Records with an inconclusive call do not appear. The source made the active and inactive calls. Calls come from the whole dose curve.
# Assay: Cell Viability - MRC5 (AID 434);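 note: potency reflects cytotoxicity seen as loss of intracellular ATP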
# Settings: MRC5 lung fibroblast viability, qHTS
# Description: NIH Chemical Genomics Center [NCGC]
# NIH Molecular Libraries Screening Centers Network [MLSCN]
# National Institutes of Environmental Health Sciences [NIEHS]
# National Toxicology Program [NTP]
# We have developed a 1536-well cell-based assay for quantitative high throughput screening (qHTS) against a number of cell lines to determine in vitro cytotoxicity of small molecules. This particular assay uses the MRC5 cell line which is derived from normal human lung fibroblasts.
# NCGC Assay Protocol Summary:
# The CellTiter-Glo luminescent cell viability assay (Promega) is a homogeneous method to measure the number of viable cells in culture. The end point readout of this assay is based on quantitation of intracellular ATP, an indicator of metabolic activity, using the luciferase reaction. Luciferase catalyzes the oxidation of beetle Luciferin to oxyluciferin and light in the presence of ATP. The luminescent signal is proportional to amount of ATP present.
# Using the CellTiter-Glo luminescent cell viability assay, the amount of cellular ATP was measured in the MRC5 cell line with complete culture medium following compound treatment for 40 hours. The assay was performed in opaque white Kalypsys 1536-well plates. In the screen, tamoxifen and doxorubicin were used as positive controls. Library compounds were measured for their ability to cause acute toxicity in the cell line, as reflected by a decrease in intracellular ATP levels, in a concentration-dependent manner. Data were normalized to the controls for basal activity (DMSO only) and 100% inhibition (100 uM tamoxifen). AC50 values were determined from concentration-response data modeled with the standard Hill equation.
# qHTS protocol for CellTiter Glo MRC5 cellular assay
# [Step] [Parameter] [Value] [Description]
# 1. Reagent; 5 uL; 1500 MRC5 cells/well
# 2. Time; 5 hr; 37 °C incubation
# 4. Controls; 23 nL; Tamoxifen 0.34 uM to 100 uM & Doxorubicin 0.02 nM to 100 uM
# 5. Time; 40 hr; 37 °C incubation
# 6. Reagent; 5 uL; CellTiter Glo reagent
# 7. Time; 20 min; Room Temperature
# 8. Detection; Luminescence; Viewlux plate reader
# Keywords: cell viability, cytotoxicity, MRC5 cell line, luminescence, NTPHTS, NTPHTS_NCGC, NIEHS, EPA, DSSTox, MLSMR, MLSCN, NIH Roadmap, qHTS, NCGC
# Potency is the fitted concentration of half-maximal effect.
row,SMILES,Potency
1,CCCCC/C=C/C=C/C=O,> 92 µM (inactive)
2,CCCCOCCOCCSC#N,> 92 µM (inactive)
3,CC(=O)c1ccc([N+](=O)[O-])cc1,> 92 µM (inactive)
4,O=[N+]([O-])c1c(Cl)cc(Cl)cc1Cl,> 92 µM (inactive)
5,CC(C)=CCl,> 92 µM (inactive)
6,ON=C1CCCCC1,> 92 µM (inactive)
7,Cc1cc(C(=O)O)ccc1[N+](=O)[O-],> 92 µM (inactive)
8,CC(=O)OCc1ccco1,> 92 µM (inactive)
9,CC(C)(O)C(=O)O,> 92 µM (inactive)
10,O=C(O)c1ccc(Cl)cc1Cl,> 92 µM (inactive)
11,CC(C)CCOC(=O)/C=C/c1ccccc1,> 92 µM (inactive)
12,COc1ccc(N)c(C)c1,> 92 µM (inactive)
13,CC(N)CN (stereo not given),> 92 µM (inactive)
14,Cc1nc2ccc(Cl)cc2[nH]1,> 92 µM (inactive)
15,O=C1OC(=O)c2c(Cl)c(Cl)c(Cl)c(Cl)c21,> 92 µM (inactive)
16,O=c1[nH][nH]c(=O)c2cc([N+](=O)[O-])ccc12,> 92 µM (inactive)
17,Cc1ccccc1C(N)=O,> 92 µM (inactive)
18,CC1(N)CCC(C(C)(C)N)CC1 (stereo not given),> 92 µM (inactive)
19,Cc1c(C(=O)O)cccc1[N+](=O)[O-],> 92 µM (inactive)
20,CC(O)COC(C)(C)C (stereo not given),> 92 µM (inactive)

row,SMILES,Potency
1,Cc1ccccc1Br,> 92 µM (inactive)
2,FC(F)(F)c1cccc(Cl)c1,> 92 µM (inactive)
3,ICCc1ccccc1,> 92 µM (inactive)
4,Oc1c(Cl)ccc(Cl)c1Cl,> 92 µM (inactive)
5,CSc1ccc(C=O)cc1,> 92 µM (inactive)
6,CCOC(=O)OCC,> 92 µM (inactive)
7,C[C@@H]1O[C@@H](O[C@@H]2[C@@H](O)[C@H](OCCc3ccc(O)c(O)c3)O[C@H](CO[C@@H]3O[C@H](CO)[C@@H](O)[C@H](O)[C@H]3O)[C@H]2OC(=O)/C=C/c2ccc(O)c(O)c2)[C@H](O)[C@H](O)[C@H]1O,> 92 µM (inactive)
8,CCCC(Cl)CCCC(Cl)CCC(Cl)CCC(Cl)CCC(Cl)CCCC(Cl)CCC (stereo not given),> 92 µM (inactive)
9,CCOC(C)(C)C,> 92 µM (inactive)
10,Nc1ccc(Cl)cc1[N+](=O)[O-],> 92 µM (inactive)
11,CCCCC=O,> 92 µM (inactive)
12,COc1ccccc1[N+](=O)[O-],> 92 µM (inactive)
13,Nc1nc(-c2ccccc2)cs1,> 92 µM (inactive)
14,O=C(O)CNC(=O)c1ccc(CO)o1,> 92 µM (inactive)
15,c1ccc(Oc2ccccc2)cc1,> 92 µM (inactive)
16,CC(C)=CCC/C(C)=C/C=O,> 92 µM (inactive)
17,CC(C)C=O,> 92 µM (inactive)
18,Nc1cccc2c(=O)[nH][nH]c(=O)c12,> 92 µM (inactive)
19,CCCCCCC(=O)O,> 92 µM (inactive)
20,Cc1ccc(Cl)cc1,> 92 µM (inactive)
